Assay outcomes: PubChem, Broad Institute
Not all results are given here.
aSyn UTR act – Activators working through SNCA 5'UTR binding (MLPCN); alpha-synuclein 5'UTR reporter, activators screen; activity score, % (tested at 7.5 µM), hits read low; 7.1% of 300,000 active; AID 1814; in the data active = activity score below about -60%
Numbers without * were called inactive.

Screening CC1CC(C)CN(C(=O)c2cc3cc(Br)cc(Br)c3o2)C1 (stereo not drawn) returned aSyn UTR act -121*.
For CC1CCc2nc(NCCO)nc(C(F)(F)F)c2C1 (stereo not drawn) the results were aSyn UTR act 54.
For O=C(CSc1nnc(-c2cccnc2)o1)Nc1ccc(Br)cc1 the results were aSyn UTR act -77*.
COc1cc(CNCc2ccccn2)ccc1OCc1ccc(Cl)cc1 was read as aSyn UTR act -66*.
For O=C(Nc1ccc(N2CCCCC2)c(Cl)c1)c1cccnc1 the results were aSyn UTR act -313*.
For CC1CCC(C(C)C)C(OC(=O)Cn2c(-c3ccccc3)[n+](C)c3ccccc32)C1 (stereo not drawn) the results were aSyn UTR act 77.
Screening CCN(CC)C(=O)Oc1ccc2c(c1)O/C(=C\c1ccco1)C2=O returned aSyn UTR act -116*.
`COc1ccccc1-c1cnn2c(NC3CCCC3)cc(C)nc12` gave aSyn UTR act -182*.
`CC(=O)Cn1ncc(Br)c(Br)c1=O` gave aSyn UTR act -87*.
COc1ccc(N=c2oc3ccccc3cc2C(=O)Nc2ccccn2)cc1OC was read as aSyn UTR act -107*.
For O=C(NC1CCCC1)C1CC(c2ccc(F)cc2)=NO1 (stereo not drawn) the results were aSyn UTR act -108*.
For CN(C)/C=C/C(=O)c1cnc(-c2ccccc2Cl)s1 the results were aSyn UTR act -127*.
For Cc1ccc(CNC(=O)c2ccc3c(=O)c(O)c(-c4ccc(C)cc4)[nH]c3c2)cc1 the results were aSyn UTR act 94.
Screening Nc1ccc(CCc2nc3ccccc3o2)cc1 returned aSyn UTR act -126*.
For CCOC(=O)c1cccc(NC(=O)c2cnc3ccccc3n2)c1 the results were aSyn UTR act -106*.
COc1cccc(OCc2cc(C(=O)NC(C)c3cnn(C)c3C)no2)c1 (stereo not drawn) was read as aSyn UTR act -77*.
CN(/N=C/c1cc([N+](=O)[O-])ccc1O)c1ccccc1 was read as aSyn UTR act -159*.
For Oc1ccccc1C1CC(c2cccs2)=NC(c2ccc(Cl)cc2)N1 (stereo not drawn) the results were aSyn UTR act -94*.
Screening Cc1ccc(C(=O)Nc2ncc3c(Cl)cccc3n2)cc1 returned aSyn UTR act 65.
`CN1c2ccccc2Oc2nnc(N3CCN(Cc4ccccc4)CC3)cc21` gave aSyn UTR act -97*.
For N#Cc1c(NC(=O)c2ccccc2)sc2c1CCC2 the results were aSyn UTR act -288*.
Screening CCOC(=O)C1CCCN(C(=O)c2ccc3oc(CCc4ccccc4)nc3c2)C1 (stereo not drawn) returned aSyn UTR act -72*.
`CCOCCCNC(=O)c1ccc(Br)cc1` gave aSyn UTR act -84*.
Screening O=[N+]([O-])c1ccccc1OCCOc1ccccc1[N+](=O)[O-] returned aSyn UTR act -138*.
Cc1ccc2nc(SC(C)C(=O)N3CCOCC3)[nH]c2c1 (stereo not drawn) was read as aSyn UTR act -94*.
`Cc1cnc(C(=O)Nc2ccc(F)cc2)cn1` gave aSyn UTR act -101*.
For Cc1ccnc(NC(=O)C2CCN(S(=O)(=O)c3ccc(Cl)c(C(F)(F)F)c3)CC2)c1 the results were aSyn UTR act -63*.
`CCCCOC(=O)Nc1ccc(N2CCOCC2)cc1` gave aSyn UTR act -163*.
CC(C)c1nnc(NC(=O)c2nc(S(=O)(=O)Cc3ccccc3)ncc2Cl)s1 was read as aSyn UTR act -81*.
Screening Cc1ccn2c(c1)nc(=S)n2C(=O)c1ccccc1 returned aSyn UTR act -100*.
For Cc1nc(C)c(-c2csc(NCc3ccco3)n2)s1 the results were aSyn UTR act -99*.
`CCOC(=O)c1c(C)[nH]c(C2=NNC(=Nc3ccccc3)SC2)c1C` gave aSyn UTR act -97*.
For CC1CCCN(C(=O)CSc2nc3ccccc3o2)C1 (stereo not drawn) the results were aSyn UTR act -99*.
`CCOc1ccc(N=C(C)C2=C(O)c3ccccc3C2=O)cc1` gave aSyn UTR act -123*.
Screening Cc1ccc(C(=O)Nc2ccc3c(c2)CCC3)cc1S(=O)(=O)N1CCOCC1 returned aSyn UTR act -108*.
For COc1ccc(OCc2cc(C(=O)N3CCOCC3)no2)c(Cl)c1 the results were aSyn UTR act -82*.
NC(=O)N=Nc1c2[nH]c3ccccc3nc-2c2ccccc12 was read as aSyn UTR act active.
For Cc1ccsc1/C=C1/SC(N2CCOCC2)=NC1=O the results were aSyn UTR act -80*.
O=C(NCC1CCCO1)c1cc(-c2ccccc2F)no1 (stereo not drawn) was read as aSyn UTR act -204*.
`Cc1cc(C(=O)Nc2ccc3c(c2)OCCO3)c(C)o1` gave aSyn UTR act -113*.
O=C(COc1ccccc1)Nc1nnc(-c2ccc3c(c2)CCCC3)o1 was read as aSyn UTR act -95*.
`CCc1ccc(N2CSC3=C(C#N)C(c4cccs4)CC(=O)N3C2)cc1` (stereo not drawn) gave aSyn UTR act -94*.
`COc1ccc(S(=O)(=O)NCc2ccccn2)cc1NC(=O)c1ccccc1` gave aSyn UTR act -62*.
Screening COc1ccc(NC(=O)Nc2nc3ccccc3s2)cc1 returned aSyn UTR act -150*.
O=C(NCCc1cccs1)c1ccc(Cl)c(Cl)c1 was read as aSyn UTR act -209*.
O=C(c1cc(-c2ccc(Cl)c(Cl)c2)on1)N1CCCCCC1 was read as aSyn UTR act -198*.
NC1=C(Br)C(=O)c2ccccc2C1=O was read as aSyn UTR act 65.
Cc1c(C(=O)Nc2ccc3c(c2)CCC3)cccc1[N+](=O)[O-] was read as aSyn UTR act -204*.
COc1cccc(COc2ccc3c(C)c(Cc4ccccc4)c(=O)oc3c2)c1 was read as aSyn UTR act -67*.
C/C(=N\NC(=O)c1ccccc1N)c1ccc(NC(=O)Cc2ccccc2)cc1 was read as aSyn UTR act -68*.
For COCCN(CC(=O)NC1CCCCC1)C(=O)/C=C/C(=O)c1ccc(OC)cc1O the results were aSyn UTR act 79.
For COc1ccc2cc(C(=O)N(C)Cc3ccccc3)[nH]c2c1 the results were aSyn UTR act -86*.
Screening CC(C)(C)c1cnnn1-c1ccc(/C=N/Nc2ccc([N+](=O)[O-])cc2)cc1 returned aSyn UTR act -95*.
O=C(O)c1ccc(N/N=C/c2ccnc3ccccc23)cc1 was read as aSyn UTR act -119*.
NC(=O)[C@@H]1CCCN1C(=O)c1ccc2oc(CCc3ccccc3)nc2c1 was read as aSyn UTR act -63*.
CCOC(=O)C1=C(COc2ccc(C)cc2)NC(=O)NC1c1cc(C)ccc1C (stereo not drawn) was read as aSyn UTR act -86*.
For COc1ccc(-c2nnc(N(C)C(=O)C3CCCO3)s2)cc1 (stereo not drawn) the results were aSyn UTR act -87*.
For COc1cc(C)ccc1OCc1cc(C(=O)N2CCCCCCC2)no1 the results were aSyn UTR act -62*.
`O=C(Nc1ccc(Cl)c([N+](=O)[O-])c1)c1ccc2c(c1)OCCO2` gave aSyn UTR act -133*.
For CCOc1ccc(-c2ccc(SCC(=O)N3CCN(c4ccccc4)CC3)nn2)cc1 the results were aSyn UTR act -69*.
`OCC1CCCN(C(=S)Nc2ccc(Oc3ccccc3)cc2)C1` (stereo not drawn) gave aSyn UTR act -135*.
For O=C(Nc1ccc(-c2cnco2)cc1)c1ccc(F)cc1F the results were aSyn UTR act -146*.
